From PubChem
Sampled rows, rich in hits. Any-hit rate of the full collection: about 11%.
FBPA coupling cs = qHTS Assay for Inhibitors of Fructose-1,6-bisphosphate Aldolase from Giardia Lamblia: Coupling assay counterscreen. coupling enzyme system counterscreen, AmpLite Red fluorescence. activity change, negative = inhibition, % at 58.2 µM, hits read low. 0.67% of 290,000 active. AID 2472, 2010; in the data active = activity change below about -30%
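Counterscreen lacking aldolase: glyceraldehyde-3-phosphate coupling-enzyme reagent preincubated 10 min at RT with compound (at 57.5 uM final), then substrate/coupling system with AmpLite Red added; fluorescence read at 525/598 nm after 20 min RT.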
Tau fluor counter = Counterscreen qHTS for Inhibitors of Tau Fibril Formation, Fluorescence Polarization; tau K18 P301L Alexa594 fluorescence, heparin fibrillization; Potency, µM (doses to about 57.7 µM), without a hit: top-dose activity change, negative = decrease; 0.93% of 280,000 active; note: potency is the fitted concentration of half-maximal effect; nearly all actives have a fitted effect of over 55% in size
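Human tau K18 P301L (15 uM unlabeled, 0.24 uM Alexa 594-labeled) in 100 mM sodium acetate pH 7 with 20 uM heparin, 6 hr at 37 C. ThT 30 uM added, 1 hr ambient; Alexa 594 FP and total fluorescence read at 555/632 nm.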
Tau ThT inhib = qHTS for Inhibitors of Tau Fibril Formation, Thioflavin T Binding; recombinant tau K18 P301L (four-repeat tau fragment), heparin-induced fibrillization, ThT fluorescence; Potency, µM (series often up to 57.4 µM), without a hit: at the highest dose activity, negative = inhibition, hits mostly inhibitors; 2.1% of 270,000 active; Microtubule-associated protein tau (Homo sapiens), P10636; note: potency is the fitted concentration of half-maximal effect; nearly all actives have a fitted effect of over 55% in size
Target sequence (P10636 561-689 P618L limits assumed): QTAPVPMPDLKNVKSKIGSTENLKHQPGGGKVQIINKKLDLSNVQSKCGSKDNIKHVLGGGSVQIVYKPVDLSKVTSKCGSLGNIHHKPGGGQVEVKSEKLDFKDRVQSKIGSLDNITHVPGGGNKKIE
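In this qHTS, human K18 P301L tau is incubated with compound and heparin for 6 hr at 37 C, and Thioflavin T fluorescence then reports fibril load.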
Tau fibril FP = qHTS for Inhibitors of Tau Fibril Formation, Fluorescence Polarization; Microtubule-associated protein tau (Homo sapiens), P10636; K18 P301L tau heparin fibrillization, Alexa594 FP, 6 h; Potency, µM (series often up to 57.7 µM), inactives show at the top dose activity, negative = inhibition, most hits filed as inhibitors; 0.39% of 280,000 active; note: potency is the fitted concentration of half-maximal effect; nearly all actives have a fitted effect of over 55% in size
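Quantitative HTS format: compounds meet 15 uM recombinant K18 P301L tau and Alexa 594-tau tracer in 100 mM sodium acetate pH 7; 20 uM heparin triggers fibrillization at 37 C over 6 hr; FP gives the signal.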
Sfp inh = qHTS Assay for Inhibitors of Bacillus subtilis Sfp phosphopantetheinyl transferase (PPTase); 4'-phosphopantetheinyl transferase ffp (Bacillus subtilis), Q9F4F7; Biochemical Sfp PPTase activity, qHTS; Potency, µM, for inactives: largest response in the series, negative = inhibition, hits mostly inhibitors; AID 1490, 2009; 3.5% of 310,000 active;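 note: the enzyme is Sfp with the accession as filed and its product quenches rhodamine fluorescence; potency is the fitted concentration of half-maximal effect; 0% = enzyme reaction without inhibitor and -100% = no enzyme wells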
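Reaction rates are the 30-min fluorescence difference (ex 525, em 598 nm) in wells containing 15 nM Sfp, 5 uM rhodamine-CoA and 12.5 uM BHQ-2-YbbR at pH 7.6 with 10 mM MgCl2.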
G9a inh = qHTS Assay for Inhibitors of Histone Lysine Methyltransferase G9a; AID 504332, 2011; 8.8% of 350,000 active; Potency, µM (series often up to 102 µM), inactives show at the highest dose activity, negative = inhibition, most hits filed as inhibitors; G9a H3K9 monomethylation, AlphaScreen, 2 h; Histone-lysine N-methyltransferase EHMT2 (Homo sapiens), Q96KQ7; note: potency is the fitted concentration of half-maximal effect; nearly all actives have a fitted effect of over 75% in size
Target sequence (Q96KQ7 913-1193 limits assumed): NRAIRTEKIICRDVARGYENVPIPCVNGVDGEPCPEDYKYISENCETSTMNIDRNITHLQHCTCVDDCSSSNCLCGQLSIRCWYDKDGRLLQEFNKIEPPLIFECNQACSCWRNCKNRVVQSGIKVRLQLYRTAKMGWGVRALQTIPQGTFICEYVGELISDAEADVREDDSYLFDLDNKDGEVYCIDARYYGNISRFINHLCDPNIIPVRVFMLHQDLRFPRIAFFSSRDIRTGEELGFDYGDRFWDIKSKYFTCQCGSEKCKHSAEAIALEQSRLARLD
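Quantitative HTS format: methyltransferase activity on a biotin-tagged H3K9 peptide is measured by AlphaScreen, using a rabbit anti-monomethyl-H3K9 antibody with streptavidin donor and anti-IgG acceptor beads. Final levels are 20 nM enzyme, 500 nM peptide, 20 uM SAM; 2 h RT.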
Numbers without * were called inactive; ? = inconclusive; · = no result given; [ ] = another dose, or the depositor's remark. Unless noted, calls come from the whole dose curve; as a rule, active = well fitted curve in the direction sought with a large enough effect; inconclusive = small, poorly fitted or top-dose-only effect, or another doubt; inactive = no such curve, though single readings can be large; an effect the other way counts as inactive or inconclusive. Unless noted, % is set by controls: 0 for no effect and ±100 for the full control effect.

SMILES	FBPA coupling cs	Tau fluor counter	Tau ThT inhib	Tau fibril FP	Sfp inh	G9a inh
COc1ccc(-c2cc(C(=O)NC3=NCCS3)c3ccccc3n2)cc1OC	-3	?	-16%	-11%	10%	21%
CCOCCCNc1nc(=S)[nH]c2cc(OC)c(OC)cc12	0	-3%	-10%	9%	-3%	35µM*
Cc1c(NC(=O)COC(=O)c2ncc(Cl)c(Cl)c2Cl)c(=O)n(-c2ccccc2)n1C	·	·	·	·	·	-25%
O=C(COC(=O)c1ccccc1Cl)Nc1ccc2[nH]c(=O)[nH]c2c1	·	·	·	·	·	-34%
COc1cc(/C=N/Nc2cccc(C)c2)cc(Br)c1O	-5	?	?	13%	-1%	8.9µM*
Cc1ccc(-n2c(=S)[nH]c3sc4c(c3c2=O)CCC4)cc1	6	-4%	-12%	-6%	-29%	45µM*
O=C(c1ccco1)N1CCN(Cc2cccc(F)c2)CC1	5	-8%	2%	-3%	11%	?
COc1ccc(OC)c(N2C(=O)C(Cl)=C(N3CCCCC3)C2=O)c1	1	?	13µM*	16µM*	5%	?
CCc1ccccc1NC(=S)NCC1CCN(c2ccc(OC)cc2)C1 (stereo unspecified)	-5	?	?	-1%	-11%	?
CS(=O)(=O)N1CCC2(CC1)CN(C(c1ccccc1)c1ccccc1)C2	4	·	·	·	15%	-3%[12.7 µM]
Cn1c(=O)c2c(n(Cc3ccccc3)c1=O)NC(=O)C2CC(=O)O (stereo unspecified)	0	-11%	-13%	0%	1%	45µM*
CCN1CCN(c2nc3ccccc3nc2C(C#N)S(=O)(=O)c2ccc(C)cc2)CC1 (stereo unspecified)	3	-21%	-15%	0%	3%	-9%
Cc1cccc(NC(=O)c2cccc(C(=O)Nc3cccc(C)n3)c2)n1	0	·	·	·	6%	?
COc1ccccc1CNc1nc(-c2ccc(N(C)C)cc2)nc2ccccc12	-32*	11µM*[quencher]	16µM*	?	16µM*	·
COC(=O)COc1ccc(C2C(C(=O)OC)=C(C)NC3=C2C(=O)c2ccccc23)cc1OC (stereo unspecified)	·	14µM*[quencher]	14µM*	6%	·	13µM*
COc1ccccc1/C=C1\SC(=S)N(CCC(=O)N2CCCCC2CCO)C1=O (stereo unspecified)	-2	·	·	·	-5%	?
O=C1/C(=C/c2cccs2)SC(=S)N1CCC(=O)N1CCCCC1CCO (stereo unspecified)	·	·	·	·	-12%	50µM*
Cc1cc(C)nc(SCc2n[nH]c(=S)n2C)n1	-2	0%	3%	0%	-10%	7.1µM*
CSc1ccccc1NC(=O)C1=CC(c2ccc(C)cc2)=NS(=O)(=O)N1C	1	·	·	·	18%	79µM*
Cc1ccc(-c2onc(C)c2C)cc1S(=O)(=O)NCc1ccc(N(C)C)cc1	·	?	-5%	17%	·	11µM*
COc1ccc(N2CCN(C(CNS(=O)(=O)c3ccc(OC)c(C)c3)c3ccco3)CC2)cc1 (stereo unspecified)	·	?	?	5%	·	7.9µM*
Cc1cc2cc(CNC(=O)c3ccc(Br)o3)ccc2[nH]1	-4	?	?	11%	-1%	?
COc1ccc(NS(=O)(=O)c2cnc(N)nc2)cc1Cl	·	-9%	-6%	-1%	·	-31%[59 µM]
COc1ccc(/C=C2\N=C(C)OC2=O)cc1OC(C)=O	2	·	·	·	-17%	28µM*
CCN1CCN(c2ccc(S(=O)(=O)N3CCOCC3)cc2NC(=O)c2ccc(F)cc2Cl)CC1	·	·	·	·	·	40µM*
SMILES	FBPA coupling cs	Tau fluor counter	Tau ThT inhib	Tau fibril FP	Sfp inh	G9a inh
CCN1CCN(c2ccc(S(=O)(=O)N3CCCCC3)cc2NC(=O)c2ccc(F)cc2)CC1	0	4%	8%	2%	14%	10µM*
Cc1[nH]c2ccccc2c1/C=N/NC(=O)CNC(=O)c1ccccc1	-1	?	?	18%	-4%	·
O=S(=O)(c1ccccc1)N1CCN(C(=S)NCCCN2CCOCC2)CC1	0	5%	11%	-6%	-26%	?
CCc1ccc(C(=O)c2cn(CC(=O)Nc3ccc4c(c3)OCO4)c3cc(OC)c(OC)cc3c2=O)cc1	·	?	?	?	·	-28%[59 µM]
CCN(CC(=O)NCc1cccs1)S(=O)(=O)c1cccc(Br)c1	·	·	·	·	·	35%[12.7 µM]
CCC(C)NC(=O)c1cc(S(=O)(=O)N2CCCCC2)c[nH]1 (stereo unspecified)	0	·	·	·	11%	9%
CCOc1ccc(CC(=O)C2C(=O)CC(C)(C)CC2=O)cc1OCC	1	-18%	?	?	?	10µM*
Cc1cc2n(n1)C(c1c[nH]c3ccccc13)Nc1ccccc1-2 (stereo unspecified)	1	25µM*[quencher]	?	28µM*	-1%	?
COc1cc(C)c(NC(=O)Cc2ccsc2)cc1OC	2	·	·	·	4%	-29%
Cn1c(SCC(=O)O)nnc1-c1ccc(NC(=O)c2ccc(Cl)c(Cl)c2)cc1	0	-9%	-12%	1%	12%	50µM*
CCN1CCN(c2ccc(S(=O)(=O)N3CCOCC3)cc2NC(=O)/C=C/c2ccc(OC)cc2OC)CC1	·	·	·	·	·	40µM*
CCC(C)C(=O)Nc1nc(C)c(-c2csc(Nc3cc(OC)ccc3OC)n2)s1 (stereo unspecified)	-4	14µM*[quencher]	?	?	6%	22µM*
O=C(N/N=C/c1ccc(N2CCOCC2)o1)c1cccc(C(F)(F)F)c1	-6	-5%	?	-2%	3.5µM*	8.9µM*
CCCN1CCN(C(=S)Nc2ccccc2C(F)(F)F)CC1	-2	0%	-1%	4%	-14%	40µM*
